Experimental data: PubChem BioAssay AID2661 (Broad Institute, 2010)
The campaign covered roughly 320,000 compounds. About 240 (0.075%) were called active.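 How the source made its calls: active means inhibition at or above 25%, using the most active replicate where run in duplicate; inactive means inhibition below 25%.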 Only a selection was taken, and actives are over-represented in it overall.

target: Serine/threonine-protein kinase 33 (Homo sapiens) (UniProt Q9BYT3); assay: STK33 phosphorylation of MBP blockers – biochemical, ADP-Glo luminescence, homogeneous, cell-free, primary screen (AID 2661); conditions: purified STK33, MBP phosphorylation, at 10 µM, active compounds read high
Sequence (Q9BYT3 whole entry, looked up): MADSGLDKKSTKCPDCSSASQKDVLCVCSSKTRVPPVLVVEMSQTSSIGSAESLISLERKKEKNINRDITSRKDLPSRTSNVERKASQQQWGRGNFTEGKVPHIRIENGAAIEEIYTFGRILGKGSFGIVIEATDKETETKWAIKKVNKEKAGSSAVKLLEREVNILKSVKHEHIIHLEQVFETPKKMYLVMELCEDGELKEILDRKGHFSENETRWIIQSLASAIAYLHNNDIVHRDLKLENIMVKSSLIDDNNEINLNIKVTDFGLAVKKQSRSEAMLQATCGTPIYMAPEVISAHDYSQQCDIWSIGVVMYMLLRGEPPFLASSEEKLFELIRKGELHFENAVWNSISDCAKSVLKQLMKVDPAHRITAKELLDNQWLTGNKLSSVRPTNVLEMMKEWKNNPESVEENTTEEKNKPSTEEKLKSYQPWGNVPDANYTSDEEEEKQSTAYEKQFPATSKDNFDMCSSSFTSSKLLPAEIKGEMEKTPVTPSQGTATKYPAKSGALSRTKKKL

Structure (SMILES)	inhibition
CNC[C@@H]1Oc2c(NS(C)(=O)=O)cccc2C(=O)N([C@@H](C)CO)C[C@H]1C	-0.879% (inactive)
CCCCCCSc1ccc([C@@H]2[C@H]3C(=O)N(CC)C(=O)[C@H]3[C@]3(C(=O)OC)CCCCN23)cc1	1.08% (inactive)
O=C(Cn1cnc2c(OCc3ccccc3)ncnc21)NCc1nc2ccccc2[nH]1	0.0433% (inactive)
COC(=O)[C@]1(Cc2ccccc2)N[C@H](CN(C)S(=O)(=O)c2ccc(F)cc2)[C@@H]2C(=O)N(Cc3ccccc3)C(=O)[C@@H]21	0.777% (inactive)
CC(C)n1cnc2c(NCc3ccccc3)cc(N[C@@H](CO)Cc3ccccc3)cc21	0.0472% (inactive)
O=S(=O)(Nc1ncnc2sccc12)c1cccc(F)c1	-0.694% (inactive)
Cc1ccsc1C(=O)NCCc1ccco1	-0.976% (inactive)
Cc1ccc(C2(C)NC(=O)N(CC(=O)N3CC(=O)Nc4ccccc43)C2=O)cc1 (stereo not given)	-1.43% (inactive)
COc1ccc2nc3n(c(=O)c2c1)-c1ccc(Cl)cc1C(=O)NC3Cc1ccccc1 (stereo not given)	0.119% (inactive)
O=C(C[C@H]1C/C=C\C[C@@H](NC(=O)OCC2c3ccccc3-c3ccccc32)C(=O)O[C@@H](c2ccccc2)CNC1=O)N[C@H](CO)Cc1ccccc1	0.211% (inactive)
N=c1c2c(-c3ccccc3)c(-c3ccccc3)n(Cc3ccccc3)c2ncn1CCCO	-0.27% (inactive)
CCC(CO)Oc1cc(NCc2ccccc2)c2ncn(C3CCCC3)c2c1 (stereo not given)	3.27% (inactive)
O=C1N=C(N2CCc3ccccc3C2)S/C1=C\c1ccc(O)cc1	11% (inactive)
COc1ccc2nc3n(c(=O)c2c1)-c1cc(C)ccc1C(=O)NC3Cc1ccc(O)cc1 (stereo not given)	-0.57% (inactive)
COc1cccc(NC(=O)COc2cccnc2[N+](=O)[O-])c1	-0.0978% (inactive)
COc1cc(C(=O)NC2CCN(C)CC2)ccc1Nc1ncc2c(n1)N(C1CCC(O)CC1)CCC(=O)N2C (stereo not given)	54.5% (active)
CN1CCN(C(=O)c2ccc(-c3ccc(Br)cc3)o2)CC1	-1.87% (inactive)
C[C@H](CO)N1C[C@H](C)[C@@H](CN(C)S(=O)(=O)c2ccc(F)cc2)Oc2ccc(NC(=O)CCC(F)(F)F)cc2C1=O	-3.43% (inactive)
O=C1NC[C@@H](c2ccccc2)OC(=O)[C@H](Cc2ccc(F)cc2)CC/C=C/C[C@H]1CC(=O)N(CCO)Cc1ccccc1	-2.42% (inactive)
Cc1ccc(C)c(S(=O)(=O)N2CCN(c3ncnc4sccc34)CC2)c1	-3.05% (inactive)
Cc1cccc(C(=O)OCC(=O)NC(C)C2CC3CCC2C3)c1O (stereo not given)	-0.0496% (inactive)
CSCCC1NC(=O)N(CC(=O)Nc2cccc(S(=O)(=O)N3CCCCCC3)c2)C1=O (stereo not given)	-1.42% (inactive)
COc1ccc(C2(c3ccc(OC)cc3)NC(=O)N(CC(=O)Nc3cc(C)on3)C2=O)cc1	-0.176% (inactive)
CCOC(=O)COc1cc(O)c2c(=O)cc(-c3ccccc3)oc2c1	1.27% (inactive)
COc1c(O)cc2oc(-c3ccc(O)c(O)c3)cc(=O)c2c1O	44.2% (active)
Cc1ccc(S(=O)(=O)Nc2ccc(F)c(S(=O)(=O)N3CCOCC3)c2)cc1	-2.74% (inactive)
Cn1c(N)c(C(=O)COC(=O)c2ccc3ccccc3c2)c(=O)n(C)c1=O	-1.35% (inactive)
COCC(C)n1c(SCC(=O)NC2CCCCC2C)nc2ccccc2c1=O (stereo not given)	1.21% (inactive)

Structure (SMILES)	inhibition
Oc1ccc(N=Cc2sc3ccccc3c2Cl)cc1	1.25% (inactive)
COc1ccc(C(=O)Nc2cc(S(=O)(=O)N3CCCC3)ccc2Cl)cc1	0.138% (inactive)
Cc1ccc2c(c1)NC(=O)[C@@]1(C)[C@@H](c3ccccc3)[C@H]3COc4ccc(Cl)cc4[C@@H]3N1C2=O	-0.222% (inactive)
O=C(N=C1SC2CS(=O)(=O)CC2N1c1ccccc1)c1ccccc1 (stereo not given)	0.811% (inactive)
Cc1ccc(C(=O)Nc2ccccc2-c2ccccc2)cc1S(=O)(=O)Nc1ccccc1	-1.82% (inactive)
O=C(COc1ccccc1F)Nc1nc(-c2ccccn2)cs1	-1.01% (inactive)
Cc1noc(C)c1NC(=O)Nc1ccc2c(c1)C(=O)N([C@H](C)CO)C[C@H](C)[C@@H](CN(C)S(=O)(=O)c1cn(C)cn1)O2	-0.91% (inactive)
O=C1OC[C@@H]2CCCN2C(=O)[C@H](CC(=O)N(CCO)Cc2ccccc2)C/C=C\CC[C@@H]1Cc1ccc(F)cc1	-0.762% (inactive)
O=C(NNC(=O)c1ccc(Cl)nc1)c1ccc(Br)cc1	-0.906% (inactive)
COc1ccc(N=Cc2c(O)[nH]c3ccccc23)cc1OC	52.5% (active)
CC(C)n1cnc2c(Nc3cccc(Cl)c3)nc(N(CCO)CCCO)nc21	55.5% (active)
CCC(CO)Oc1cc(NC(=O)c2ccc(Cl)cc2)c2ncn(C(C)C)c2c1 (stereo not given)	-0.728% (inactive)
CCn1c(/C=C/c2ccc([N+](=O)[O-])o2)nc2ccccc2c1=O	84.6% (active)
COc1ccc(-c2c(C#Cc3ccsc3)c3cc(-c4ccc(CN5CCOCC5)cc4)ccc3n2C)cc1	-0.0231% (inactive)
COc1ccc(OCC(=O)NNC(=O)C2CCC2)cc1	-0.275% (inactive)
CC(C)NC(=O)Nc1cccc2c1O[C@H](CN(C)S(=O)(=O)c1cccs1)[C@@H](C)CN([C@H](C)CO)C2=O	-0.082% (inactive)
COc1ccc(OC)c(NC(=O)COC(=O)Cc2ccsc2)c1	0.647% (inactive)
C=CC[C@@H](CC(=O)N[C@H](CO)Cc1ccccc1)C(=O)N[C@H](C)COC(=O)[C@@H](CC=C)Cc1ccc(F)cc1	-1.41% (inactive)
O=C(CNC(=O)c1n[nH]c2ccccc12)Nc1cc(Cl)ccc1Cl	1.57% (inactive)
COc1cc(OC)cc(-c2sc3ccc(OC)cc3c2-c2ccc3cc[nH]c3c2)c1	1.63% (inactive)
Cn1c(N)c(C(=O)COC(=O)c2cccc(S(=O)(=O)N3CCOCC3)c2)c(=O)n(C)c1=O	-0.402% (inactive)
C[C@H]1COC(=O)[C@H](CC(=O)OC(C)(C)C)C/C=C\C[C@@H](CC(=O)N[C@H](CO)Cc2ccccc2)C(=O)N1	0.871% (inactive)
C=CCC[C@@H](Cc1ccc(F)cc1)C(=O)O[C@H](CNC(=O)[C@H](CC=C)CC(=O)N(CCO)Cc1ccccc1)c1ccccc1	-2.71% (inactive)
CC(=O)NC(CC(=O)Nc1ccc(S(=O)(=O)N2CCOCC2)cc1)c1ccccc1 (stereo not given)	2.28% (inactive)
O=C(COC(=O)c1n[nH]c2ccccc12)Nc1ccccc1Br	-1.11% (inactive)
CC1CCCCC1NCC(=O)Nc1ccccc1C(=O)Nc1ccccc1 (stereo not given)	0.481% (inactive)
COc1ccc(CCNC(=O)COC(=O)c2cnc(Cl)c(Cl)c2)cc1	0.375% (inactive)
